Target: Pro-neuregulin-1, membrane-bound isoform (Homo sapiens) (UniProt Q02297)
Test: NRG1 binders on small-molecule microarrays, primary screen, psychiatric disease protein project, biochemical, small-molecule microarray, fluorescence 635/667 (AID 1075);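 note: score combines 667 nm spot fluorescence with signal to noise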
Conditions: NRG1 binding, 635 nm fluorescence, higher = more signal

Sequence of Pro-neuregulin-1, membrane-bound isoform (Homo sapiens) (Q02297 whole entry, looked up, canonical isoform): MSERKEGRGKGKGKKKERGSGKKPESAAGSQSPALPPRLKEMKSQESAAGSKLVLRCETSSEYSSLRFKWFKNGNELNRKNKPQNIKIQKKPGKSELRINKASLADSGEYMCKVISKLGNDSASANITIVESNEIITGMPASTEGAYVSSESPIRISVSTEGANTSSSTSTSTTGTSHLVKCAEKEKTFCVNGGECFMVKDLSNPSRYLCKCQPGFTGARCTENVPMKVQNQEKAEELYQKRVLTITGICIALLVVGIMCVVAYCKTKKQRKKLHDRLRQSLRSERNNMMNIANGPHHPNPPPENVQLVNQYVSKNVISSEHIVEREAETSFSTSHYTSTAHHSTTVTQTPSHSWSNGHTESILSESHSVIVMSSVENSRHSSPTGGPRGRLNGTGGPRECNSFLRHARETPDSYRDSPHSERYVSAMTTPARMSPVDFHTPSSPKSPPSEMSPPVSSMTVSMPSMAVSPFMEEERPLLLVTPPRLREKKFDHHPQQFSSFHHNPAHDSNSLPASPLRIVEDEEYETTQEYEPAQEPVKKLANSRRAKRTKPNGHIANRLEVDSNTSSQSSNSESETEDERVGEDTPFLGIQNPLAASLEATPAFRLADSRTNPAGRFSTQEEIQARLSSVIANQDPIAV

Row | SMILES | composite z-score
1 | COC(=O)c1ccc(OC)c(/C=C\CC(CCc2ccccc2)OC(C)=O)c1 (stereo not given) | -0.289
2 | C[N+](C)(C)CCCC[C@@H]1NC(=O)[C@H]2C[C@@H](C(=O)NCCCCCCN)[C@@H](c3cccc(OCCO)c3)N2C1=O | 1.14
3 | C/C=C/[C@@H](CCn1cc([C@H](O)c2ccccc2)nn1)[Si](C)(C)c1ccc(OC)cc1 | 1.29
4 | CCCCCCCCCCC(O)C1C=CC2C(=O)NC(=O)C2N1Nc1ccccn1 (stereo not given) | 1
5 | COC(=O)[C@@]1(Cc2ccc(F)cc2)[C@H]2c3cc(C(=O)N(C)C)n(CCSCCO)c3C[C@H]2CN1C(=O)c1ccccc1 | 1.95
6 | CC1CC/C=C\[C@H]2OC34C=CCN(Cc5ccccc5)C(=O)[C@H]3N(CCO)C(=O)[C@@H]4C2C(=O)O1 (stereo not given in full) | 1.86
7 | C=C(COC)C(=O)CC[C@H](OC(=O)c1ccccc1-c1ccccc1C(=O)O)c1ccc(OCCO)cc1 | 1.09
8 | C=CCC(OC(C)=O)[C@@H]1[C@@H](N(Cc2cc3ccccc3o2)C(=O)Cc2ccc(OC)cc2)c2cc(OCCCO)ccc2N1C(=O)c1ccc(-c2ccccc2)cc1 (stereo not given in full) | -0.294
9 | CC1CC/C=C\[C@H]2OC34C=CCN(c5ccc(Cl)cc5)C(=O)[C@H]3N(C(CO)C(C)C)C(=O)[C@]4(C)C2C(=O)O1 (stereo not given in full) | 1
10 | O=C1O[C@@H](c2ccccc2)[C@@H](c2ccccc2)N2[C@@H](c3ccc(O)cc3)[C@]3(C(=O)Nc4ccc(C#CC5(O)CCCCCC5)cc43)[C@@H](C(=O)N3CCN(c4ncccn4)CC3)[C@H]12 | 1.6
11 | CC[C@@H]1[C@@H]2C3C(=O)N(CC)C(=O)C3CC(=O)[C@@H]2[C@H](c2ccc(C)cc2)N1S(=O)(=O)c1ccc(C)cc1 (stereo not given in full) | 1.37
12 | COCCOC(=O)N1C(=O)[C@@]2(c3cc(C#CCCO)ccc31)[C@H](C(=O)NC[C@H](O)c1ccccc1)[C@H]1C(=O)O[C@H](c3ccccc3)[C@H](c3ccccc3)N1[C@@H]2c1ccccc1OCCO | 0.96
13 | C=CCOC(=O)[C@@H]1[C@H]2C(=O)O[C@H](c3ccccc3)[C@H](c3ccccc3)N2[C@H](c2ccc(OCCOC(=O)[C@@H]3C[C@@H]4C(=O)N[C@@H](CCCCNC(C)=O)C(=O)N4[C@@H]3c3ccc(O)cc3)cc2)[C@@]12C(=O)Nc1ccc(I)cc12 | 0.767
14 | CC(C)CCC[C@@H](C)[C@H]1CC[C@@]2(C)C3=C(CC[C@]12C)[C@@]1(C)CC[C@H](OC(=O)c2ccc(N)cc2)C(C)(C)C1CC3 (stereo not given in full) | -0.0202
15 | CCCN1C(=O)[C@@H]2Cc3c([nH]c4ccccc34)[C@@H](c3cccc(O)c3)N2C1=O | 0.263
16 | C=CCN1C(=O)[C@@]2(O[C@@H](CCn3cc([C@H](O)c4ccccc4)nn3)[C@H]([Si](C)(C)c3ccc(OC)cc3)[C@H]2C)c2cc(NC(=O)c3ccc(OC)cc3)ccc21 | 0.56
17 | COc1ccc([Si](C)(C)[C@@H]2[C@@H](CC(=O)N(CCO)Cc3ccccc3)O[C@]3(C(=O)N(Cc4ccc(N5CCOC5=O)cc4)c4ccccc43)[C@H]2C)cc1 | 0.567
18 | COCCOC(=O)N1C(=O)[C@@]2(c3cc(C#Cc4ccc(OC)cc4)ccc31)[C@H](C(=O)N1CCc3cc(OC)c(OC)cc3C1)[C@H]1C(=O)O[C@H](c3ccccc3)[C@H](c3ccccc3)N1[C@@H]2c1ccc(O)cc1 | 1.17

Row | SMILES | composite z-score
19 | CC(C)CNC(=O)[C@@]1(C)c2ccccc2C(=O)N(Cc2ccccc2)[C@H]1c1ccc(CO)cc1 | 0.839
20 | COc1ccccc1CN1C(=O)c2ccccc2[C@](Cc2ccccc2I)(C(=O)NCCN2CCOCC2)[C@@H]1c1ccc(CO)cc1 | 1.39
21 | CCCCCCC#C[Si](O[C@H](c1ccccc1)c1cn(Cc2cccc(Cl)c2)nn1)(C(C)C)C(C)C | 0.485
22 | COc1ccc([Si](C)(C)[C@@H]2[C@@H](CCO)O[C@]3(C(=O)N(Cc4ccccc4)c4ccc(N5CCCCC5=O)cc43)[C@H]2C)cc1 | 0.965
23 | COC(=O)[C@@]1(Cc2ccc(F)cc2)[C@@H]2[C@@H](CC(=O)[C@H]2CC(=O)C(=O)N2CCCC2)CN1C(=O)c1ccccc1 | 1.85
24 | COCCOC(=O)N1C(=O)[C@@]2(c3cc(C#CCCO)ccc31)[C@H](c1ccc(OCCO)cc1)N1[C@H](c3ccccc3)[C@H](c3ccccc3)OC(=O)[C@H]1[C@@H]2C(=O)N1CCc2cc(OC)c(OC)cc2C1 | 0.635
25 | C=CC[C@]1(C(=O)NCC(O)CO)N=C(c2ccc(OCCCO)cc2)O[C@H]1c1ccccc1N=[N+]=[N-] (stereo not given in full) | 1.8
26 | O=C(O)[C@]1(CCS(=O)(=O)c2ccccc2)N=C(c2ccc(OCCCO)cc2)O[C@@H]1c1ccccc1 | 1.13
27 | [N-]=[N+]=NCc1ccccc1C[C@]1(C(=O)NCCN2CCOCC2)COC(c2ccc(OCCCO)cc2)=N1 | 1.02
28 | CC(C)C[C@@H]1NC(=O)[C@@H]2C[C@H](C(=O)NCc3ccc(F)cc3)[C@H](c3ccc(O)cc3)N2C1=O | 0.346
29 | C=CCNC(=O)[C@H]1[C@@H]2C(=O)O[C@@H](c3ccccc3)[C@@H](c3ccccc3)N2[C@@H](c2ccc(O)cc2)[C@]12C(=O)N(C(=O)OCCOC)c1ccc(C#CC3(O)CCCCCC3)cc12 | 1.2
30 | COCCOC(=O)N1C(=O)[C@@]2(c3cc(C#CCC(C(=O)OC)C(=O)OC)ccc31)[C@H](C(=O)N1CCCCCCC1)[C@H]1C(=O)O[C@H](c3ccccc3)[C@H](c3ccccc3)N1[C@@H]2c1ccc(O)cc1 | 1.33
31 | O=[N+]([O-])c1ccc(C[n+]2ccc(-c3ccc(CO)cc3)cc2)o1 | 1.52
32 | CN1C(=O)C2C=CC(C(O)COCc3ccccc3)N(Nc3ccccc3)C2C1=O (stereo not given) | 0.374
33 | COC(=O)[C@@]1(Cc2ccc(OC)cc2)[C@H]2c3cc(C(=O)N4CCCC4)n(CCc4ccc(O)c(OC)c4)c3C[C@H]2CN1C(=O)c1ccccc1 | 1.2
34 | C=C(CCCC)/C(=C/C[C@H](OC(=O)c1ccncc1)c1ccc(CO)o1)c1cc(C(=O)OC)ccc1OC | 1.01
35 | C[C@@H]1ON(c2ccccc2)[C@H](c2ccccc2)[C@H]1C(=O)N1C(=O)OC[C@H]1Cc1ccccc1 | 0.243

Source: PubChem BioAssay
